Test results reported in PubChem BioAssay AID743279 (National Center for Advancing Translational Sciences (NCATS), 2014).
Among all 360,000 compounds or so, about 17,000 (4.7%) were called active. Roughly 5% stayed inconclusive and do not appear here. The entries come from a sample that favours actives as a whole. A number with no mark means an inactive call. Cut-off read from the data, not from the text of the source: active = activity change below about -50%; inconclusive = mostly about -30% to -49%; inactive = weaker than that.

Assay: qHTS for Inhibitors of Inflammasome Signaling: IL-1-beta AlphaLISA Primary Screen
Conditions: THP-1 LPS/ATP IL-1B secretion, 16 h; at 57.5 µM, stronger effect = lower value
How it was run: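 Secreted IL-1B measured by AlphaLISA bead assay after 16 h compound exposure of THP-1 cells; compounds (final up to 57.5 uM) added 1 h before LPS (250 ng/mL) and ATP (1.25 mM) stimulation; lower signal means less secretion.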
% is set by controls: 0 for no effect and ±100 for the full control effect.

SMILES | activity change
COC(=O)C1=CO[C@@H](O[C@@H]2O[C@H](CO)[C@@H](O)[C@H](O)[C@H]2O)C2C1C[C@H](O)[C@@H]2C (stereo partly specified) | 15.4%
COc1ccc(Cl)cc1C=CC=Nc1ccc(S(N)(=O)=O)cc1 | -101% (active)
O=C1C(Cl)=C(Oc2ccccc2)C(=O)c2ccccc21 | -18%
COc1ccc(/C=C/C(=O)NC(=S)N2CCCC(C(N)=O)C2)cc1 (stereo unspecified) | -22.6%
CCOC(=O)C1=NN(c2ccc(Cl)cc2)/C(=C/C2=NCCc3cc(OC)c(OC)cc32)S1 | -28.4%
CC(=O)NCCC(=O)Nc1nc(-c2ccc3c(c2)OCCO3)cs1 | 15.5%
O=C(CN1CCCCCC1)Nc1ccc(S(=O)(=O)N2CCCCC2)cc1 | -59.2% (active)
CCN(C(=O)CSc1ncnc2c1cnn2-c1ccccc1)C1CCS(=O)(=O)C1 (stereo unspecified) | -60.6% (active)
COc1ccc(-c2nc(N)ncc2-c2ccc(Cl)cc2)c(O)c1 | -11.3%
C=CCNC(=O)/C(=C\c1cccc([N+](=O)[O-])c1)NC(=O)c1ccccc1 | 11.9%
O=C(CSc1nnc(N2CCOCC2)n1-c1cccc(F)c1)N1CCN(c2ccccn2)CC1 | 2.69%
Cn1c(NN)nc2sc3c(c2c1=O)CCC3 | 26.1%
Cc1cc(NC(=O)/C=C/C(=O)N(c2ccccc2C)C(C(=O)NC2CCCC2)c2ccc(F)cc2)no1 (stereo unspecified) | -95.1% (active)
CCCC(=O)Nc1nc2ccc(NC(=O)c3c(F)c(F)c(OC)c(F)c3F)cc2s1 | 11.7%
CC(C)c1ccc(CC(=O)N2CCC2(C)C(=O)NS(=O)(=O)c2ccc(C(C)(C)C)cc2)cc1 (stereo unspecified) | 19.2%
COCc1ccc(C(=O)NC2CC(C)(C)Cc3c2cnn3-c2ccc(C)cc2)o1 (stereo unspecified) | -2.96%
CCOc1ccc(C2c3[nH]c4ccccc4c3CCN2Cc2cn(CC)nc2C)cc1 (stereo unspecified) | 18.2%
CCOCC(=O)Nc1ncc(S(=O)(=O)c2ccc([N+](=O)[O-])cc2)s1 | 20.1%
COc1ccc(C(=O)NC2CCN(C(=O)Nc3ccc(F)cc3)CC2)cc1 | 17.5%
CC(C)n1cnc2c(Nc3cccc(Cl)c3)nc(N(CCO)CCCO)nc21 | -97.4% (active)
O=C(COC(=O)c1cc[n+]([O-])cc1)Nc1ccc(Cl)c(C(F)(F)F)c1 | 14.3%
COc1ccccc1NC(=O)Nc1nc(CC(=O)Nc2ccccc2F)cs1 | -1.21%
O=C(C(=O)N1CCN(c2ccccc2)CC1)c1ccc2c(c1)OCO2 | -2.25%

SMILES | activity change
O=C(CSc1ncn[nH]1)Nc1ccnc2ccccc12 | 11%
CCOC(=O)c1c(C)[nH]c(C)c1C(=O)COC(=O)/C=C/c1cccc([N+](=O)[O-])c1 | -15%
O=C(C[C@H]1CC[C@H]2[C@@H](COC[C@H](O)CN2C(=O)c2ccccn2)O1)N1CCN(c2ccccc2)CC1 | 18.8%
Cc1ccc(Nc2ccccc2N)cc1 | -70% (active)
COc1ccc(/C=N/NC(=O)Cn2cc(C(F)(F)F)ccc2=O)cc1 | -1.55%
c1cnc(N2CCN(c3ccc4ccccc4n3)CC2)nc1 | -50.1% (active)
Cc1cc(C)c2cc(CN(Cc3nnnn3Cc3ccc(F)cc3)C3CCCC3)c(=O)[nH]c2c1 | 7.62%
CC(=O)N1c2ccc(S(=O)(=O)N3CCCC(C(=O)NCc4ccc(Cl)cc4)C3)cc2CC1C (stereo unspecified) | -22.7%
Cc1cccc(NC(=S)NCc2ccc3[nH]c4c(c3c2)CCCC4)c1 | -10.4%
COc1cc2[nH]c(O)c(C=O)c2cc1OC | -8.17%
COc1ccc(N2C(=O)CC(N3CCC(C(N)=O)CC3)C2=O)cc1 (stereo unspecified) | -4%
CS(=O)(=O)N(CC(=O)N1CCCCCC1)c1cccc(Cl)c1Cl | -9.4%
CCC(C)c1ccccc1NC(=O)CN(C)CC(=O)Nc1ccccc1SC (stereo unspecified) | -1.52%
COC(=O)[C@H](CCSC)NC(=O)Nc1ccc(OC)cc1 | 16.7%
CC(=O)Nc1ccc(Nc2cc(C)nc(Nc3ccc(NC(C)=O)cc3)n2)cc1 | 0.0358%
Cc1cccc(-c2cnc(C(O)c3ccc4ccccc4c3)[nH]2)c1 (stereo unspecified) | 0%
CCC(C(=O)NC(C)(C)C)n1c(-c2ccccc2)nc2ccccc21 (stereo unspecified) | 3.76%
Cn1c(-c2ccco2)nc2cc3ccccc3cc21 | -69.2% (active)
O=C(COC(=O)c1ccc([N+](=O)[O-])cc1Cl)NC(=O)c1ccccc1 | 0.699%
Cc1ccc(F)c(S(=O)(=O)NC(=O)C2(C)CCN2C(=O)c2ccco2)c1 (stereo unspecified) | 24%
CC(C)C1CCN(C(=O)C2CCC(=O)N(C3CCCCCC3)C2)CC1 (stereo unspecified) | -3.63%
CC(C)C1CC2=C(C(=O)OC(C)(C)O2)C(c2ccc(F)cc2)O1 (stereo unspecified) | 43.5%
CC(C)OC(=O)CC(=O)CC(O)c1cccc([N+](=O)[O-])c1 (stereo unspecified) | 19.7%

SMILES | activity change
CCCCOCCCNC(=O)C[C@@H]1C[C@@]2(C(=O)OC)CCCCC=C2N(CCC2=CCCCC2)C1=O | -57.4% (active)
COc1cc(C(=O)NCc2nnc(SCC(=O)c3ccc(Cl)cc3)o2)cc(OC)c1OC | 9.13%
Cc1ccnc(SC2CC(=O)N(c3ccccc3)C2=O)n1 (stereo unspecified) | -12.7%
O=C(COC(=O)c1cnc(Cl)c(Cl)c1)NCc1ccco1 | 10%
O=C(Nc1cnn(Cc2ccc(Cl)cc2)c1)C1CCCC1 | -16.9%
CCCCN1C(=O)C(CC(=O)NCc2cccs2)CC(C(=O)N2CCOCC2)=C1C (stereo unspecified) | 34.2%
CC1(C(=O)NCC2CCOCC2)Cc2c(-c3cccc(C(N)=O)c3)ccnc2O1 (stereo unspecified) | 40.9%
C#CCNC(=O)C[C@@H]1C[C@@]2(C(=O)OCC)CCCC=C2N(Cc2ccco2)C1=O | 43.1%
COc1ccc(OCC(O)CNC(=O)Nc2ccc(Cl)cc2)cc1 (stereo unspecified) | 5.19%
Cc1cc(Nc2ccc(C)c(C)c2)n2ncnc2n1 | 3.66%
CN1OC[C@@H]2CN(S(=O)(=O)c3cccc4ccccc34)[C@H](c3ccc(N4CCCCC4)cc3)C[C@@H]21 | -6.93%
OC(COc1ccc(Br)cc1)CN1CCCC1 (stereo unspecified) | -27.2%
Cc1nc(-c2ccc(Cl)cc2)sc1C(=O)CBr | 0%
COc1ccc(C(=O)Nc2ccccc2C(=O)N2CCN(c3ccccc3)CC2)cc1 | 0%
CCOc1c(Br)cc(/C=C2\C(=O)N(CCC#N)N=C2C)cc1OC | -62.4% (active)
COCCNC(=S)N/N=C/c1c(C)[nH]c2ccccc12 | -69.7% (active)
CCCCCCCCCCCCCCCC(=O)OC/C=C(C)/C=C/C=C(C)/C=C/C1=C(C)CCCC1(C)C | -8.52%
COc1cccc(C(NC(C)=O)c2nc(-c3ccccc3OC)cs2)c1 (stereo unspecified) | 9.34%
Cc1c(C(=O)NCC(c2ccco2)N2CCCC2)oc2ccc(Cl)cc12 (stereo unspecified) | -25.2%
CCCCNc1nc2c(c(=O)n(C)c(=O)n2C)n1Cc1cccc(OC)c1 | -59.5% (active)
O=C(Cc1ccccc1)Nc1cccc(NC(=O)c2ccccc2)c1 | -19.5%
CCN(CCn1cccn1)Cc1nc(-c2ccc(C(=O)OC)cc2)no1 | 81.6%
Cc1ccccc1C(OCCN(C)C)C1CCCCC1 (stereo unspecified) | -55.7% (active)

SMILES | activity change
O=C(COC(=O)CN1C(=O)C2CCCCC2C1=O)Nc1ccc(F)c(F)c1F (stereo unspecified) | 4.41%
CCC(C)C(=O)Nc1cc([N+](=O)[O-])ccc1Cl (stereo unspecified) | 4.95%
CC(C)CNS(=O)(=O)c1ccc(C(=O)Nc2ccc3c(c2)OCO3)cc1 | -5.7%
CCOC(=O)c1ccc(COC(=O)CCc2nc(-c3ccccc3)c(-c3ccccc3)o2)cc1 | 31.5%
C/C(CC1CC(C)(C)OC1=O)=N/Nc1nc(-c2ccccc2)cs1 (stereo unspecified) | -54.9% (active)
COc1ccccc1C(=O)Nc1ccccc1C(=O)Nc1ccccc1 | -4.71%
COc1ccc(Nc2ncnc3sc(C)cc23)cc1 | 1.88%
Cc1ccc(NS(=O)(=O)c2cc3c(cc2C)NC(=O)CO3)cc1 | -0.465%
COc1cccc2cc(-c3cc(=O)oc4cc(C)c(O)cc34)oc12 | 0.212%
CCOC(=O)C(C)n1cnc2scc(-c3ccc(C)c(C)c3)c2c1=O (stereo unspecified) | -7.25%
COc1cc(/C=C/C(=O)N2c3ccccc3Sc3ccc(C(F)(F)F)cc32)cc(OC)c1OC | -1.9%
CC1(c2ccccc2)NC(=O)N(CC(=O)Nc2cc(Cl)ccc2N2CCOCC2)C1=O (stereo unspecified) | 1.47%
CC(C)(C)c1cc(P(=O)(c2ccccc2)c2ccccc2)ccc1O | -66.1% (active)
Cc1ccc(NC(=O)C(c2ccccc2)N2CCN(C(=O)c3ccco3)CC2)cc1 (stereo unspecified) | 16.1%
CCC(CC)C(C(=O)NC1CCCC1)N1CCN(c2cc(C)nc3ccccc23)CC1 (stereo unspecified) | -20.5%
COc1cc(NC(=O)NCC2CCN(Cc3ccc(C)cc3)CC2)cc(OC)c1OC | -6.99%
Cc1cc(NC(=O)/C=C/C(=O)N(CC(=O)NC2CCCC2)c2ccc(F)cc2)no1 | -87.8% (active)
O=C(O)c1ccccc1/C=N/Nc1ccc(S(=O)(=O)Nc2ccc(Cl)cc2)cc1[N+](=O)[O-] | 12.8%
C[C@@H]1C[C@@H]2O[C@H]2/C=C\C=C\C(=O)Cc2c(Cl)c(O)cc(O)c2C(=O)O1 | -108% (active)
CCC(c1nnnn1Cc1ccccc1)N(Cc1cc2cc(OC)ccc2[nH]c1=O)CC1CCCO1 (stereo unspecified) | 0%
O=C(Nc1ccc(Br)cn1)c1ccc([N+](=O)[O-])cc1Cl | -6.95%
COc1ccc(OC)c(Nc2nc(-c3ccc(O)c(O)c3)cs2)c1 | -70% (active)
